Experimental data reported in PubChem BioAssay (NCI).
The panel holds about 79,000 compounds, 15% with a hit somewhere; the sample as a whole holds those more often. Cut-off read from the data, not from the text of the source: active = growth inhibition above about 70%; inactive = the rest.

How the values were obtained:
[1] = NCI Yeast Anticancer Drug Screen. Data for the rad50 strain (AID 155);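 note: 0% = growth of vehicle-only cultures of the same strain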; details: S. cerevisiae rad50 strain growth inhibition; at 50.0 µM; stronger effect = higher value
Procedure, shortened: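 DNA repair mutant yeast, compound exposure, growth read-out; inhibition is taken relative to vehicle.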

[2] = NCI Yeast Anticancer Drug Screen. Data for the mec2-1 strain (AID 157); details: S. cerevisiae mec2-1 strain, at 50.0 µM, stronger effect = higher value
Procedure, shortened: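 mec2-1 yeast strain, carrying an alteration in DNA damage repair or cell cycle control, was exposed to compounds; growth inhibition was measured relative to vehicle-treated controls.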

[3] = NCI Yeast Anticancer Drug Screen. Data for the sgs1 mgt1 strain (AID 161);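 note: 0% = growth of cultures given vehicle only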; details: S. cerevisiae sgs1 mgt1 strain, at 50.0 µM, stronger effect = higher value
Procedure, shortened: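 Growth of a repair-deficient yeast mutant was monitored after compound treatment and expressed as inhibition relative to vehicle-treated cultures.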

[4] = NCI Yeast Anticancer Drug Screen. Data for the cln2 rad14 strain (AID 165);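 note: 0% = growth equal to vehicle treated cultures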; details: S. cerevisiae cln2 rad14 strain, at 50.0 µM, stronger effect = higher value
Procedure, shortened: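 Yeast carrying cln2 and rad14 alterations (cell cycle control and DNA damage repair) were exposed to compounds. Growth inhibition was measured against vehicle-treated controls.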

[5] = NCI Yeast Anticancer Drug Screen. Data for the bub3 strain (AID 167); details: S. cerevisiae bub3 mutant strain, at 50.0 µM, stronger effect = higher value
Procedure, shortened: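 In this screen, a yeast mutant lacking normal mitotic checkpoint function is challenged with compound. Relative growth versus vehicle gives the inhibition value.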

[6] = NCI Yeast Anticancer Drug Screen. Data for the mlh1 rad18 strain (AID 175); details: S. cerevisiae mlh1 rad18 strain growth inhibition; at 50.0 µM; stronger effect = higher value
Procedure, shortened: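 Growth inhibition of the yeast strain was measured after compound exposure and expressed relative to vehicle-treated controls. The strain carries defined defects in DNA damage repair.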

Measured: growth inhibition

C[N+](C)(Cc1ccccc1)c1ccccc1
inactive: [1] -3.7% | [2] -6% | [3] -0.15% | [4] -34.9% | [5] 4.1% | [6] -11.2%

Cn1c(=O)c2c(ncn2CN2CCN(Cn3cnc4c3c(=O)n(C)c(=O)n4C)CC2)n(C)c1=O
inactive: [1] 2.75% | [2] 28.2% | [3] -7.45% | [4] 16.1% | [5] -63.9% | [6] -30%

CC(=O)C1=CCC(C(C)C)C1 (stereo unspecified)
inactive: [1] 4.2% | [2] -0.9% | [3] -1.2% | [4] -1.3% | [5] 17.1% | [6] 2%

O=[N+]([O-])c1ccc(NN=C2CCCCCC2)c([N+](=O)[O-])c1
inactive: [1] 5.95% | [2] 8.35% | [3] 8.3% | [4] -99% | [5] 7.45% | [6] -0.45%

c1ccc2c(c1)OCCOCCOc1ccccc1OCCO2
inactive: [1] -3.6% | [2] 0.4% | [3] 0.95% | [4] 17.8% | [5] -6.5% | [6] -3.65%

CC1=CNNc2ccccc21
inactive: [1] -2.6% | [2] 1.45% | [3] -4.6% | [4] 8% | [5] -14.4% | [6] 5.1%

O=[N+]([O-])c1ccc(-c2cn(-c3ccc(Cl)cc3)cn2)cc1
inactive: [1] 2.75% | [2] -4.15% | [3] 7.5% | [4] 3.35% | [5] -1.85% | [6] -5.7%

CCn1c(=O)c2nc(SC)sc2n(-c2ccc(C)cc2)c1=O
inactive: [1] -21.2% | [2] -0.6% | [3] -5.7% | [4] 9.7% | [5] 2% | [6] 20.9%

C=C1CC2(CCC3C4CC=C5CC(O)CCC5(C)C4CCC32C)OC1=O (stereo unspecified)
inactive: [1] 2.9% | [2] 11.7% | [3] 6.45% | [4] 46.3% | [5] 8.15% | [6] 15.2%

COc1cccc(/C=C/c2cc3c(cc2Br)OCO3)c1
inactive: [1] 3.3% | [2] -3.35% | [3] 2.55% | [4] 3.65% | [5] 1.9% | [6] -6.3%

CC(=O)CC(O)(C(F)(F)Cl)C(F)(Cl)Cl (stereo unspecified)
inactive: [1] -35.5% | [2] -47.7% | [3] -42.8% | [4] 0.2% | [5] -30.1% | [6] -35.8%

NC1CCC(P(=O)(O)O)CC1 (stereo unspecified)
inactive: [1] -0.35% | [2] 3.45% | [3] -4.75% | [4] -9.65% | [5] -6.2% | [6] -5.1%

NCCN(Cc1ccccc1)C1CC1
inactive: [1] 5.4% | [2] -33.6% | [3] 9.35% | [4] 15.3% | [5] -16.2% | [6] -1.05%

C=CCc1cc(OC)c(O)c(C(=O)OCC)c1
inactive: [1] -2.35% | [2] -12.8% | [3] -3.25% | [4] 1.3% | [5] 7.65% | [6] -2.15%

O=C(CCCl)Nc1cccc(CCC(=O)c2ccccc2NC(=O)CCCl)c1
inactive: [1] -8.1% | [2] -18.1% | [3] -4.2% | [4] -15.9% | [5] -7.1% | [6] -10.4%

CN(C)c1ccc(/C=N/N(Cc2ccccc2)c2ccccc2)cc1
inactive: [1] -14.4% | [2] -29.1% | [3] 3.2% | [4] -11.6% | [5] 11.3% | [6] 10.2%

NCC1OC(n2cnc3c(N)ncnc32)CC1O (stereo unspecified)
inactive: [1] -16.1% | [2] -2.75% | [3] -17.8% | [4] 0.65% | [5] -28.6% | [6] -7.85%

CCCC(=O)n1[nH]c(=O)n(-c2ccc(Cl)cc2)c1=O
inactive: [1] 5.15% | [2] -12.3% | [3] 19.8% | [4] 3.25% | [5] -2.1% | [6] -10.3%

O=C(N/C(=C\c1ccc([N+](=O)[O-])cc1)c1nc2ccccc2[nH]1)c1ccccc1
inactive: [1] 29.1% | [2] 6.55% | [3] 8.35% | [4] -37.9% | [5] 17.9% | [6] 23.8%

COc1cc(-c2cc(=O)c3cc4c(=O)cc(-c5cc(OC)c(OC)c(OC)c5)oc4cc3o2)cc(OC)c1OC
inactive: [1] -11.2% | [2] 1.25% | [3] 11.2% | [4] -75% | [5] -7.7% | [6] -5%

CCOC(=O)/C(C#N)=C1/Sc2c(ncn(/N=C/c3ccc(OC)cc3)c2=O)N1c1ccccc1
inactive: [1] 26.7% | [2] -2.85% | [3] 6.45% | [4] -45.3% | [5] -12.8% | [6] 4.4%

CC(=O)Oc1nnc(-c2ccccc2)c(-c2ccccc2)n1
inactive: [1] 24.5% | [2] 16.9% | [3] 17.1% | [4] 13.8% | [5] 7.4% | [6] 17.3%

Cc1ccc2[nH]c(=O)cc(C)c2c1
inactive: [1] 15.2% | [2] -0.45% | [3] 13.8% | [4] 20.2% | [5] 8.15% | [6] 30.8%

CC(=O)OC1COC(N2C(=O)C(=O)c3cc(Br)c([N+](=O)[O-])cc32)C(OC(C)=O)C1OC(C)=O (stereo unspecified)
inactive: [1] 14.3% | [2] 12.2% | [3] -10.6% | [4] -1.9% | [5] -9.6% | [6] 1.3%

[O-]C(=N/C(=N/[n+]1ccccc1)c1ccccc1)c1ccccc1
inactive: [1] 12.2% | [2] 10.9% | [3] 4.2% | [4] -9% | [5] -4.05% | [6] 2%

CC(C)(C)/[N+]([O-])=C/C(c1ccccc1)C(/C=[N+](/[O-])C(C)(C)C)c1ccccc1 (stereo unspecified)
inactive: [1] -3.5% | [2] -4.5% | [3] -15.3% | [4] 3.85% | [5] -2.1% | [6] -18.6%

O=C(Nc1cccc(Cl)c1)OCC#CCOC(=O)Nc1cccc(Cl)c1
inactive: [1] -4% | [2] 11.6% | [3] 1.95% | [4] -10.8% | [5] 0.85% | [6] 11.2%

CN(C(=O)C12C3C4C1C1C2C3C41C(N)=O)C(C)(C)C (stereo unspecified)
inactive: [1] 9.6% | [2] 7.8% | [3] 4.35% | [4] 25.1% | [5] 18.5% | [6] -6.3%

CCC1(O)c2ccccc2CCC1C (stereo unspecified)
inactive: [1] 12.8% | [2] -15.8% | [3] -15.3% | [4] -29.9% | [5] -33.1% | [6] -19.9%

Cc1ccc(S(=O)(=O)NN=C2C(C)CC(C(C)(C)C)CC2C)cc1 (stereo unspecified)
inactive: [1] -24.8% | [2] 26% | [3] -41.9% | [4] 8.9% | [5] 44.6% | [6] -6%

CC(C)(C)OC(=O)N(CCCCNC(=O)c1ccccc1)CCCNC(=O)c1ccccc1
inactive: [1] 13.4% | [2] -8.5% | [3] -30% | [4] -26.5% | [5] -36.5% | [6] -64%

CSc1nc(C)c(Br)c(=O)n1C1OC(COC(C)=O)C(OC(C)=O)C(OC(C)=O)C1OC(C)=O (stereo unspecified)
inactive: [1] -1.2% | [2] -7.5% | [3] -13.1% | [4] 22.2% | [5] -19.9% | [6] 1.35%

COC(=O)C[C@@]1(C(=O)OC)[C@@H](C(=O)OC)C(C(=O)OC)=NN1C
inactive: [1] -5.35% | [2] -18.4% | [3] 0.85% | [4] -49% | [5] 18.1% | [6] -4.45%

O=C(O)CC(Nc1ncccn1)C(=O)O (stereo unspecified)
inactive: [1] 3.05% | [2] 6% | [3] 10.7% | [4] 24.1% | [5] -6.1% | [6] 5.4%

c1ccc(SCCCCSc2ccccc2)cc1
inactive: [1] 17.1% | [2] 5.05% | [3] -2.55% | [4] -38% | [5] 14.1% | [6] 43%

O=C1c2cc(Cl)ccc2-n2c(noc2=O)C2CSCN12 (stereo unspecified)
inactive: [1] -8% | [2] -10.3% | [3] -21% | [4] 8.85% | [5] -18.3% | [6] 11.6%

O=C(Cc1ccccc1)N/N=C(/c1nc2ccc([N+](=O)[O-])cc2[nH]c1=O)C(O)c1ccco1 (stereo unspecified)
inactive: [1] -0.95% | [2] -9.75% | [3] -4.85% | [4] -79.2% | [5] -6.25% | [6] -2.8%

CC(=O)Nc1ccc(S(=O)(=O)NC(=O)NCCC(C)C)cc1
inactive: [1] 1.95% | [2] 2.45% | [3] 9.8% | [4] -20.2% | [5] 8.6% | [6] 7.85%

OCCOCn1nc(-c2ccccc2)nc1-c1cnccn1
inactive: [1] -13.4% | [2] -4.55% | [3] -20.3% | [4] -27.9% | [5] -38.1% | [6] -24.1%

NC(=O)C(F)(F)C(F)(F)C(N)=O
inactive: [1] -28.1% | [2] -16.8% | [3] -15% | [4] -51.6% | [5] 3.25% | [6] -1.9%

CCOC(=O)N1c2ccccc2OC1C#N (stereo unspecified)
inactive: [1] -17.3% | [2] 1.3% | [3] -4.4% | [4] -33.1% | [5] 51.3% | [6] 13.5%
